Measured values from PubChem BioAssay (NCI).
About 83,000 compounds went through this panel and 20% of them were active in at least one assay; those are over-represented in the sample as a whole.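 Testing used 96-well plates and a 48-hour single-concentration exposure. Example: -40 means 40% of the starting cells died.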 Active and inactive are the calls of the source. How the source made its calls: active means growth percent below 10; inactive means the rest.

What was measured:
Assay in all cases: NCI-60 one-dose screen, 48 h (100 = growth as untreated, 0 = no growth, -100 = all killed)
Settings in all cases: 10 µM unless noted
T-47D breast = system: T-47D breast
BT-549 breast = system: BT-549 breast
MDA-MB-435 melanoma = system: MDA-MB-435 melanoma
SW-620 colon = system: SW-620 colon
MCF7 breast = system: MCF7 breast
HCT-116 colon = system: HCT-116 colon
HCC-2998 colon = system: HCC-2998 colon
KM12 colon = system: KM12 colon

Measured: growth

CC(C)(Sc1cc(C(C)(C)C)c(O)c(C(C)(C)C)c1)Sc1cc(C(C)(C)C)c(OC(=O)CCC(=O)O)c(C(C)(C)C)c1
inactive: T-47D breast 31.4% | BT-549 breast 54.8% | MDA-MB-435 melanoma 47.2% | SW-620 colon 44.9% | MCF7 breast 35.8% | HCT-116 colon 28.3% | HCC-2998 colon 42.9% | KM12 colon 33.3%

CC(=O)N1N=C(c2ccc(Nc3nc(Nc4ccc(F)cc4)nc(Nc4ccc(F)cc4)n3)cc2)CC1c1ccc(N(C)C)cc1 (stereo not drawn)
active: MDA-MB-435 melanoma 6.22%
inactive: T-47D breast 25% | BT-549 breast 63.9% | SW-620 colon 63.7% | MCF7 breast 42.2% | HCT-116 colon 43.3% | HCC-2998 colon 67.5% | KM12 colon 39.8%

O=S(=O)(Nc1cc(F)cc(F)c1)c1ccc(-c2cnc(C3CC3)o2)cc1
inactive: T-47D breast 29.8% | BT-549 breast 36.1% | SW-620 colon 17.2% | MCF7 breast 14.3% | HCT-116 colon 19.1% | HCC-2998 colon 67.3% | KM12 colon 19.2%
active: MDA-MB-435 melanoma -23.6%

Clc1cccc(C2Cc3cnccc3-c3[nH]c4ccncc4c32)c1 (stereo not drawn)
inactive: T-47D breast 34.4% | BT-549 breast 50.1% | MDA-MB-435 melanoma 39.5% | SW-620 colon 44.7% | MCF7 breast 20.4% | HCT-116 colon 32.5% | HCC-2998 colon 76.7% | KM12 colon 44.3%

Nc1cc(Br)cc2c1[nH]c(=O)c1ccccc12
inactive: T-47D breast 79.6% | BT-549 breast 86.9% | MDA-MB-435 melanoma 113% | SW-620 colon 94.7% | MCF7 breast 53.2% | HCT-116 colon 96.8% | HCC-2998 colon 104% | KM12 colon 104%

CC1(C)CC[C@]2(CO)CC[C@]3(C)[C@](O)([C@H](O)C[C@@H]4[C@@]5(C)CCCNC(C)(C)[C@@H]5CC[C@]43C)[C@@H]2C1
inactive: T-47D breast 84.3% | BT-549 breast 98.8% | MDA-MB-435 melanoma 93.2% | SW-620 colon 99.6% | MCF7 breast 91.7% | HCT-116 colon 71.3% | HCC-2998 colon 58.4% | KM12 colon 95%

COCCOC(C)C(/C=N/NC(N)=S)=N/NC(N)=S (stereo not drawn)
active: HCT-116 colon 6.21%
inactive: T-47D breast 28.7% | BT-549 breast 90.1% | MDA-MB-435 melanoma 87.4% | SW-620 colon 61.7% | MCF7 breast 19.2% | HCC-2998 colon 94.2% | KM12 colon 92.2%

CCOC(=O)C(CCN(C)C)c1ccccc1 (stereo not drawn)
inactive: T-47D breast 103% | BT-549 breast 97.3% | MDA-MB-435 melanoma 107% | SW-620 colon 108% | MCF7 breast 92.7% | HCT-116 colon 104% | HCC-2998 colon 96.3% | KM12 colon 104%

Oc1c(I)cc(I)cc1CN(Cc1ccccn1)Cc1ccccn1
inactive: T-47D breast 22.4% | BT-549 breast 30.7% | MDA-MB-435 melanoma 35.6% | SW-620 colon 22.2% | MCF7 breast 13.4% | HCT-116 colon 18.1% | HCC-2998 colon 35.1% | KM12 colon 26.8%

S=c1ccnc[nH]1
inactive: T-47D breast 125% | BT-549 breast 106% | MDA-MB-435 melanoma 113% | SW-620 colon 108% | MCF7 breast 107% | HCT-116 colon 96.8% | HCC-2998 colon 104% | KM12 colon 109%

Fc1ccc(/C=C/[C@@H]2C[C@@H](F)CCO2)cc1
inactive: T-47D breast 101% | BT-549 breast 100% | MDA-MB-435 melanoma 97.9% | SW-620 colon 90.2% | MCF7 breast 91.3% | HCT-116 colon 82.2% | HCC-2998 colon 60.6% | KM12 colon 105%

CC(=O)Nc1sc2c(c1-c1nc3ccccc3s1)CNC2
active: T-47D breast 4.49% | MCF7 breast 5.45%
inactive: BT-549 breast 58.1% | MDA-MB-435 melanoma 29.7% | SW-620 colon 18.8% | HCT-116 colon 18.8% | HCC-2998 colon 33.6% | KM12 colon 22.8%

CCN(CC)CCOc1ccc(Nc2ncc3cc(-c4c(Cl)cccc4Cl)c(=O)n(CCOC)c3n2)cc1
inactive: T-47D breast 29.4% | MCF7 breast 17.2% | KM12 colon 15.9%
active: BT-549 breast -15.1% | MDA-MB-435 melanoma 1.33% | SW-620 colon 7.96% | HCT-116 colon -40.6% | HCC-2998 colon 9.52%

Nc1ncccc1O
inactive: T-47D breast 96.2% | BT-549 breast 93.7% | MDA-MB-435 melanoma 109% | SW-620 colon 51% | MCF7 breast 68.6% | HCT-116 colon 37.9% | HCC-2998 colon 97.4% | KM12 colon 100%

O=c1c2ccccc2n(C[C@H]2CO2)c2ccccc12
active: BT-549 breast -4.38% | MDA-MB-435 melanoma -61.5% | SW-620 colon 0.352% | MCF7 breast -4.75% | HCT-116 colon 2.21% | HCC-2998 colon -70% | KM12 colon -16.4%
inactive: T-47D breast 12.6%

CCOC(=O)/C(=C(/C)NCC(C)C)c1cc(O)c(O)c2c(C)cc(=O)[nH]c12
inactive: T-47D breast 34.7% | BT-549 breast 63% | MDA-MB-435 melanoma 60.9% | SW-620 colon 31.8% | MCF7 breast 29.4% | HCT-116 colon 10.1% | HCC-2998 colon 61.9% | KM12 colon 61.5%

Clc1ccc(Nc2nnc(CNc3ccccc3)c3ccccc23)cc1
inactive: SW-620 colon 30.8% | HCC-2998 colon 18.3%
active: T-47D breast 2.82% | BT-549 breast 4.94% | MDA-MB-435 melanoma 4.17% | MCF7 breast 9.2% | HCT-116 colon 9.94% | KM12 colon 8.93%

COc1cc(N2C(=O)[C@H](Cl)C2c2ccc(SC)cc2)cc(OC)c1OC (stereo partly drawn)
active: BT-549 breast -9.33% | MDA-MB-435 melanoma -26.3% | HCT-116 colon -17.2% | HCC-2998 colon 7.52%
inactive: T-47D breast 49.1% | SW-620 colon 24.3% | MCF7 breast 12.4% | KM12 colon 14.4%

O=C(/C=C/c1ccco1)Nc1ncc(Cc2cc(Cl)ccc2Cl)s1
inactive: T-47D breast 37.4% | BT-549 breast 17.1% | SW-620 colon 20.6% | MCF7 breast 13.3% | HCT-116 colon 16.3% | HCC-2998 colon 13.9% | KM12 colon 10.4%
active: MDA-MB-435 melanoma -47.3%

C=CC(CC(c1ccccc1)(c1ccccc1)c1ccccc1)N(CC)CC (stereo not drawn)
inactive: T-47D breast 59.3% | BT-549 breast 64.4% | MDA-MB-435 melanoma 79.2% | SW-620 colon 55.4% | MCF7 breast 73% | HCT-116 colon 43.9% | HCC-2998 colon 69% | KM12 colon 58.8%

c1csc(-c2cn3nc(-c4c[nH]c5ccccc45)sc3n2)c1
inactive: T-47D breast 23.9% | BT-549 breast 38% | SW-620 colon 22.5% | MCF7 breast 13% | HCT-116 colon 14.7% | HCC-2998 colon 52.4% | KM12 colon 23.8%
active: MDA-MB-435 melanoma -38.4%

CC(=O)c1c(Nc2cccc(F)c2)[nH]c2c(Cl)cc(Cl)c(Cl)c2c1=O
active: T-47D breast -11.1% | BT-549 breast 8.92% | MDA-MB-435 melanoma 2.08% | SW-620 colon 9.59% | MCF7 breast 2.73% | HCT-116 colon 5.08% | KM12 colon 4.18%
inactive: HCC-2998 colon 10.7%

O=C1C=CC2(O)OC/C(=C\c3ccccc3)C(O)=C2C1=O (stereo not drawn)
active: T-47D breast -19.8% | BT-549 breast -1.66% | SW-620 colon 5.52% | HCT-116 colon -9.7% | KM12 colon -16.9%
inactive: MDA-MB-435 melanoma 15.8% | MCF7 breast 23.4% | HCC-2998 colon 80.6%

N#C/C(=C\c1ccc(-c2cccc(Cl)c2)o1)C(=O)Nc1ncc(Cc2ccc(Cl)cc2)s1
inactive: T-47D breast 20.7% | BT-549 breast 72.9% | MDA-MB-435 melanoma 56.5% | SW-620 colon 62.5% | MCF7 breast 54.4% | HCT-116 colon 41.9% | HCC-2998 colon 94.3% | KM12 colon 48.6%

O=[N+]([O-])c1ccccc1Nc1ccc2ccccc2c1
inactive: T-47D breast 91.1% | BT-549 breast 84.8% | MDA-MB-435 melanoma 99% | SW-620 colon 83.8% | MCF7 breast 74.9% | HCT-116 colon 82.9% | HCC-2998 colon 105% | KM12 colon 99.4%

Cc1ccc(OCCOCCOCCOCCOCCOc2ccc(C)n(O)c2=S)c(=S)n1O
inactive: T-47D breast 15.1% | BT-549 breast 26% | MDA-MB-435 melanoma 32.6% | SW-620 colon 27.9% | MCF7 breast 11.5% | HCT-116 colon 18% | KM12 colon 23%
active: HCC-2998 colon -7.72%

Cc1c(C(C)(C)O)cn2ncnc(Oc3ccc(NC(=O)Nc4ccc(Cl)c(C(F)(F)F)c4)c(F)c3)c12
inactive: T-47D breast 40.6% | BT-549 breast 72.4% | MDA-MB-435 melanoma 58% | SW-620 colon 85% | MCF7 breast 32.4% | HCT-116 colon 38.7% | HCC-2998 colon 125% | KM12 colon 43.6%

Clc1ccc(Nc2ncc(Cc3cccc(Cl)c3Cl)s2)cc1
inactive: T-47D breast 77.9% | BT-549 breast 129% | MDA-MB-435 melanoma 105% | SW-620 colon 101% | MCF7 breast 90.9% | HCT-116 colon 92.8% | HCC-2998 colon 101% | KM12 colon 101%

CCC(C)(C)c1ccc(Nc2ccc(Nc3ccc(C(C)(C)CC)cc3)cc2)cc1
inactive: T-47D breast 58.4% | BT-549 breast 133% | MDA-MB-435 melanoma 97.1% | SW-620 colon 85.5% | MCF7 breast 80% | HCT-116 colon 60.5% | HCC-2998 colon 101% | KM12 colon 89.9%

Fc1cccc(-c2nc(-c3c[nH]c4ncccc34)cs2)c1
inactive: T-47D breast 40.5% [100 µM] | BT-549 breast 65.6% [100 µM] | MDA-MB-435 melanoma 50.4% [100 µM] | SW-620 colon 56% [100 µM] | MCF7 breast 44.6% [100 µM] | HCT-116 colon 33.8% [100 µM] | HCC-2998 colon 89% [100 µM] | KM12 colon 56.6% [100 µM]

COc1cc(C[C@H]2COc3cc(O)cc(O)c3C2=O)ccc1O
inactive: T-47D breast 31.3% | BT-549 breast 27.8% | SW-620 colon 23.1% | MCF7 breast 22.6% | HCT-116 colon 12.6% | HCC-2998 colon 88.2% | KM12 colon 24.7%
active: MDA-MB-435 melanoma -22.5%
